# From PubChem BioAssay AID686979 (National Center for Advancing Translational Sciences (NCATS), 2013)
# Screen size: about 420,000 compounds; about 50,000 (12%) were called active. Inconclusive results (about 26%) are left out. Calls follow the shape of the dose curve; as a rule, active = well fitted inhibition curve with a large enough effect; inconclusive = small, poorly fitted or top-dose-only effect; inactive = flat fitted curve, though single readings scatter. What follows is part of a selection rich in actives, with near analogues and random picks from the rest.
# Test: qHTS for Inhibitors of human tyrosyl-DNA phosphodiesterase 1 (TDP1): qHTS in cells in presence of CPT; also: nearly all actives have a fitted effect of over 55% in size
# Conditions: chicken DT40 Tdp1-/-;hTDP1 cells + 20 nM CPT, ATP luminescence, 48 h; series mostly up to 46.2 µM; activity change, negative = growth inhibition: at the top concentration
# Summary of the method: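 Chicken DT40 Tdp1-/- cells complemented with human TDP1, 400 cells/well, exposed to compounds plus 20 nM camptothecin for at least 48 h at 37 C; viability read as ATP content by CellTiter-Glo luminescence.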
# % is scaled to controls: 0 for no effect and ±100 for the full control effect; potency is read from the fitted curve at half-maximal effect.
Compound,"activity change, negative = growth inhibition",Potency
Cc1ccn2c(Nc3ccc4c(c3)OCCO4)c(-c3ccc(C)s3)nc2c1,-13.7% (inactive),–
COC(=O)c1cnc(Nc2cc(C)ccc2OC)c2ccccc12,1.61% (inactive),–
Cc1ccc(Sc2cc(C(=O)c3ccccc3C(=O)O)ccc2[N+](=O)[O-])cc1,-8.99% (inactive),–
Cc1ccc(/C=N/NC(=S)Nc2cccc(S(=O)(=O)N(C)C)c2)o1,–,4.61 µM (active)
Cc1nnc(NC(=O)CSc2nccn2-c2cccc(C)c2C)s1,–,4.61 µM (active)
C=CC1=C(C(=O)O)N2C(=O)[C@@H](NC(=O)/C(=N/OCC(=O)O)c3csc(N)n3)[C@H]2SC1,-3.01% (inactive),–
CCOC(=O)c1ccc(NC(=O)Cn2c(=O)n(-c3ccc(C)cc3)c(=O)c3c2cnn3C)cc1,-19.4% (inactive),–
CCc1cccc(NC(=O)COC(=O)C2CCN(c3ccc(C(F)(F)F)cn3)CC2)c1,0.109% (inactive),–
CS(=O)(=O)c1ccc2nc(NC(=O)c3ccc(N4CCCC4=O)cc3)sc2c1,-2.13% (inactive),–
COc1ccc(S(=O)(=O)NCC(=O)NC2CC2)cc1OC,6.46% (inactive),–
COC(=O)c1sccc1NS(=O)(=O)c1ccc(F)cc1F,-12.9% (inactive),–
COc1ccc([N+](=O)[O-])cc1NC(=O)CC1SC(=Nc2cccc(C)c2C)N(/N=C(\C)c2ccc(C)cc2)C1=O (stereo not drawn),12.7% (inactive),–
Cc1cc(C)c(C)c(S(=O)(=O)Nc2cccnc2)c1C,2.32% (inactive),–
CCc1nn(CCCC(=O)NCc2ccccc2OC)c(=O)c2cc3occc3n12,-20.1% (inactive),–
Cc1cccc(CC2(O)C(=O)Nc3ccccc32)n1 (stereo not drawn),-19.8% (inactive),–
COc1ccccc1CNC(=O)CCCn1c(=O)c2ccccc2n(CC(=O)NC2CCCC2)c1=O,-22.2% (inactive),–
CC1=C/C(=N\OS(=O)(=O)c2ccccc2)C=CC1=O,–,0.631 µM (active)
COc1ccc(N)c(C)c1,5.04% (inactive),–
COc1ccc(-c2nc(CS(=O)CC(=O)NCc3cccnc3)c(C)o2)cc1OC (stereo not drawn),-7.55% (inactive),–
Cc1ccc(S(=O)(=O)N(Cc2cccc([N+](=O)[O-])c2)C(=O)N2CCN(C)CC2)cc1,-7.27% (inactive),–
CCCSc1nc2c(c(=O)[nH]c(=O)n2C)n1CCc1ccccc1,-12.2% (inactive),–
COc1ccc(CN2CCc3nc(Nc4ccccc4)ncc3C2)c(OC)c1OC,–,16.4 µM (active)
COc1cc(OC)cc(-c2c(-c3cccs3)c3cc(-c4ccc(OC)nc4)ccc3n2C)c1,–,20.6 µM (active)
COc1cc(C(=O)Nc2ncccc2C)ccc1OCC(=O)N1CCOCC1,-0.766% (inactive),–
CC1=C(C(=O)N2CCOCC2)CC(CC(=O)NCc2ccco2)C(=O)N1Cc1ccc(F)cc1 (stereo not drawn),-7.7% (inactive),–
COc1ccc2c(c1OC)C(=O)OC2c1c(O)nc(SC)n(-c2ccccc2)c1=O (stereo not drawn),0.164% (inactive),–

Compound,"activity change, negative = growth inhibition",Potency
CCOC(=O)C(C)Sc1nc2ccccc2c(=O)n1CC1CCCCC1 (stereo not drawn),–,12.6 µM (active)
Cn1c(SCC(=O)NC2CCCCC2)nnc1-c1cc2ccccc2o1,-15.6% (inactive),–
COC(=O)CSc1nccc(-c2cccs2)n1,3.52% (inactive),–
CCCn1c(NCc2ccccc2F)nc2ccccc21,5.1% (inactive),–
CCCOc1cccc(C(=O)NCCCNC(=O)c2cccnc2)c1,-1.65% (inactive),–
CCC(=O)N1CCc2cc(S(=O)(=O)NCCC(=O)Nc3cccc(C)c3C)ccc21,-22.6% (inactive),–
Cc1ccc(C)c(NC(=O)C2CCCN(S(=O)(=O)c3cn(C)cn3)C2)c1 (stereo not drawn),-4.35% (inactive),–
Cc1ccccc1-c1cc(C(=O)NCC2CC2)n(CC2CC(c3cccnc3)=NO2)n1 (stereo not drawn),0.873% (inactive),–
CC(NC(=O)c1cc(Sc2ccc(F)cc2F)nc2ccccc12)c1ccccc1 (stereo not drawn),–,13 µM (active)
O=C1C(=O)N(CCN2CCOCC2)C(c2cccc(Cl)c2)/C1=C(/O)c1ccc2c(c1)OCO2 (stereo not drawn),13.7% (inactive),–
CCOC(=O)C1=CCC2C(=O)N(Cc3ccccc3)C(=O)C12 (stereo not drawn),-14.7% (inactive),–
CCOC(=O)c1oc2c(CN3CCN(C)CC3)c(O)ccc2c(=O)c1-c1ccc(Br)cc1,-8.28% (inactive),–
CCc1ccc(-n2nnc(-c3nc(-c4ccccc4)no3)c2C)cc1,-18.1% (inactive),–
C#CC(CCN1CCCCC1)(OC)c1ccccc1 (stereo not drawn),4.82% (inactive),–
CN1CCN(c2nc3c(c(=O)[nH]c(=O)n3C)n2Cc2cccc3ccccc23)CC1,-22.5% (inactive),–
COc1ccc(Nc2cc(=O)n(-c3ccccc3)c3c2c(=O)n(C)c(=O)n3C)cc1,16% (inactive),–
COc1ccc(Nc2nnc(C)c3ccccc23)cc1,2.95% (inactive),–
COc1ccc(N(C)C(=O)C2CCN(S(=O)(=O)c3cccc4nsnc34)CC2)cc1,-8.02% (inactive),–
COc1c(O)ccc2c1CN1CCc3cc4c(cc3C1C2)OCO4 (stereo not drawn),–,14.6 µM (active)
CC(C)COc1ccc(C(=O)NNC(=O)CCC(=O)c2cccs2)cc1,-2.08% (inactive),–
CCC1=Nc2cc(C(=O)NCCCOC(C)C)ccc2Sc2ccc(C)cc21,–,0.92 µM (active)
COc1ccccc1CNS(=O)(=O)c1cc2c3c(c1)CCC(=O)N3CCC2,-24.7% (inactive),–
N#CCc1ccc(NC(=O)c2ccccc2C(=O)Nc2ccc(CC#N)cc2)cc1,-10.6% (inactive),–
CCn1c(SCC(=O)N2CCCC2=O)nc2ccccc21,1.3% (inactive),–
CCN(C(=O)CSc1nnc(-c2ccncc2)o1)c1ccccc1,-8.99% (inactive),–
CCOc1ccc(NC(=O)C/C(C)=N/NC(=O)Cc2cccs2)cc1,17.8% (inactive),–

Compound,"activity change, negative = growth inhibition",Potency
COc1cc(C2/C(=C(\O)c3ccc4c(c3)CC(C)O4)C(=O)C(=O)N2c2nnc(C)s2)cc(OC)c1OC (stereo not drawn),-25.2% (inactive),–
O=C(/C=C/c1ccccc1[N+](=O)[O-])NCC1CCCO1 (stereo not drawn),-3.02% (inactive),–
O=C(NCCCn1ccnc1)c1ccccc1F,12% (inactive),–
CC1=CC2=NC(=O)/C(=C/c3coc4ccccc4c3=O)C(=N)N2O1,7.64% (inactive),–
COc1ccccc1N1CCN(C(=O)C(=O)N/N=C/c2ccccc2F)CC1,-7.99% (inactive),–
Cc1c(C(=O)N/N=C/c2ccccc2)[nH]c2c([N+](=O)[O-])cccc12,–,0.651 µM (active)
COc1ccccc1CNC(=O)COC(=O)CNS(=O)(=O)c1ccc(NC(C)=O)cc1,8.96% (inactive),–
COc1cccc(C(c2c(O)cc(C)n(Cc3ccco3)c2=O)N2CCN(c3ccccc3)CC2)c1 (stereo not drawn),-10.4% (inactive),–
Cc1ccc(S(=O)(=O)NCC2CCC(C(=O)N3CCOCC3)CC2)cc1 (stereo not drawn),11.6% (inactive),–
Cn1nccc1NS(=O)(=O)c1ccc(F)cc1,3.58% (inactive),–
CN(C(=O)COC(=O)CNC(=O)C12CC3CC(CC(C3)C1)C2)c1ccccc1,-8.7% (inactive),–
O=C(C1CCCN(S(=O)(=O)c2cccc3nonc23)C1)N1CCN(c2ccccc2F)CC1 (stereo not drawn),–,18.4 µM (active)
COC(=O)c1ccc2nc(-c3ccc(C)cc3)c(Cc3ccc(OC)cc3C)n2c1,–,23.1 µM (active)
COc1ccc(C(CNC(=O)c2cc3c(s2)CCCC3)N2CCOCC2)cc1 (stereo not drawn),-14.5% (inactive),–
CCCOc1ccc(C(=O)C(CCC(CNCC)C(=O)c2ccc(OCCC)cc2)CNCC)cc1 (stereo not drawn),–,0.651 µM (active)
COc1cc(C(C)=O)ccc1OC(=O)CN1C(=O)c2ccccc2C1=O,10.9% (inactive),–
CCOc1ccc(S(=O)(=O)N(CC(=O)O)c2ccccc2)cc1,-2.16% (inactive),–
Cc1ccc(C(=O)Nc2ccc(NC(=O)c3cccs3)cc2)c(C)c1,0.567% (inactive),–
COc1ccc(-c2c(NC(=O)c3ccco3)oc3ccc(Cl)cc3c2=O)cc1,-6.75% (inactive),–
Nc1ccccc1SC(C[N+](=O)[O-])c1ccccc1 (stereo not drawn),–,4.11 µM (active)
c1ccc(-c2ccccc2OCCN2CCCCC2)cc1,-24.5% (inactive),–
Cc1ccccc1NC(=O)Cn1cc(C(=O)C2CC2)c2ccccc21,-24.4% (inactive),–
COc1ccccc1N1CCN(c2ncnc3onc(-c4cccc(Cl)c4)c23)CC1,7.45% (inactive),–
Cn1c(N)c(C(=O)COC(=O)c2ccccc2NCc2ccco2)c(=O)n(C)c1=O,-11.2% (inactive),–
O=C(CCc1ccccc1)NNC(=O)c1ccc(Br)cc1,24.8% (inactive),–
Cc1ccc(C(=O)Nc2c(-c3ccccc3)[nH][nH]c2=O)cc1,-3.84% (inactive),–
